Source: PubChem BioAssay AID1159580 (chemical genetic matrix, 2015)
In all, about 5,500 compounds went through this assay and about 2,000 (36%) were called active. Roughly 18% stayed inconclusive and do not appear here. Rule as the data show it: active = normalized growth mostly below about 0.91 (no sharp cut-off); inconclusive = no clear call, values can overlap the other calls; inactive = mostly above about 0.92. The list shows a part of the results.

Assay: chemical genetic growth profiling, strain panel (AID 1159580);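 also: tested at 20 µM; growth read once vehicle control cultures reached saturation at 30 °C; 1 = growth at the plate median or of vehicle wells; lower values mean less growth of the strain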
Conditions: growth OD
[1] = S. cerevisiae deletion strains, locus YMR307W, strain GAS1, hits give low values
[2] = S. cerevisiae deletion strains, locus YPL055C, strain LGE1, hits give low values

Measured: normalized growth

COc1cc(C(=O)OCCCN2CCCN(CCCOC(=O)c3cc(OC)c(OC)c(OC)c3)CC2)cc(OC)c1OC
inactive: S. cerevisiae deletion strains, locus YAL040C, strain CLN3, hits give low values 0.967 | S. cerevisiae deletion strains, locus YCL061C, strain MRC1 (second series), hits give low values 1.01 | S. cerevisiae deletion strains, locus YDR150W, strain NUM1, hits give low values 0.998 | S. cerevisiae deletion strains, locus YDR363W, strain ESC2, hits give low values 1.03 | S. cerevisiae deletion strains, locus YER002W, strain NOP16, hits give low values 1.03 | [1] 1.01 | S. cerevisiae deletion strains, locus YNL175C, strain NOP13, hits give low values 1.01 | S. cerevisiae deletion strains, locus YNL197C, strain WHI3, hits give low values 1 | S. cerevisiae deletion strains, locus YNL224C, strain SQS1, hits give low values 1.01 | S. cerevisiae deletion strains, locus YOR083W, strain WHI5 (second series), hits give low values 0.972 | [2] 1.02

COc1cc(C(=O)O)cc(OC)c1OC
inactive: S. cerevisiae deletion strains, locus YAL013W, strain DEP1, hits give low values 1.02 | S. cerevisiae deletion strains, locus YBR021W, strain FUR4, hits give low values 1.01 | S. cerevisiae deletion strains, locus YBR229C, strain ROT2, hits give low values 1.01 | S. cerevisiae deletion strains, locus YCL029C, strain bik1, hits give low values 1.04 | S. cerevisiae deletion strains, locus YDL035C, strain GPR1, hits give low values 1.04 | S. cerevisiae deletion strains, locus YDL074C, strain BRE1, hits give low values 1.05 | S. cerevisiae deletion strains, locus YDL101C, strain DUN1, hits give low values 1.02 | S. cerevisiae deletion strains, locus YDL134C, strain PPH21, hits give low values 1.01 | S. cerevisiae deletion strains, locus YDL185W, strain tfp1, hits give low values 1.03 | S. cerevisiae deletion strains, locus YDL192W, strain arf1, hits give low values 1.02 | S. cerevisiae deletion strains, locus YDR101C, strain arx1, hits give low values 1.02 | S. cerevisiae deletion strains, locus YDR162C, strain NBP2, hits give low values 1.02 | S. cerevisiae deletion strains, locus YDR318W, strain mcm21, hits give low values 1.02 | S. cerevisiae deletion strains, locus YDR388W, hits give low values 1.03 | S. cerevisiae deletion strains, locus YDR502C, strain sam2, hits give low values 1.02 | S. cerevisiae deletion strains, locus YEL061C, strain CIN8, hits give low values 1.01 | S. cerevisiae deletion strains, locus YER110C, hits give low values 1.03 | S. cerevisiae deletion strains, locus YER155C, strain BEM2, hits give low values 1.01 | S. cerevisiae deletion strains, locus YER167W, strain BCK2, hits give low values 1.03 | S. cerevisiae deletion strains, locus YGL078C, strain dbp3, hits give low values 1.03 | S. cerevisiae deletion strains, locus YGL086W, strain mad1, hits give low values 1.03 | S. cerevisiae deletion strains, locus YGL248W, strain PDE1, hits give low values 1.02 | S. cerevisiae deletion strains, locus YGR078C, strain PAC10, hits give low values 1.03 | S. cerevisiae deletion strains, locus YGR135W, strain pre9, hits give low values 1.02 | S. cerevisiae deletion strains, locus YGR252W, strain gcn5, hits give low values 1.09 | S. cerevisiae deletion strains, locus YHR030C, strain SLT2, hits give low values 1.02 | S. cerevisiae deletion strains, locus YHR079C, strain IRE1 (second series), hits give low values 1.02 | S. cerevisiae deletion strains, locus YHR094C, strain hxt1, hits give low values 1.02 | S. cerevisiae deletion strains, locus YHR129C, strain ARP1, hits give low values 1.02 | S. cerevisiae deletion strains, locus YHR200W, strain rpn10, hits give low values 1.02 | S. cerevisiae deletion strains, locus YIL066C, strain RNR3, hits give low values 1.04 | S. cerevisiae deletion strains, locus YIL073C, strain SPO22, hits give low values 1.09 | S. cerevisiae deletion strains, locus YIL125W, strain kgd1, hits give low values 1.03 | S. cerevisiae deletion strains, locus YIR030C, strain dcg1, hits give low values 1.02 | S. cerevisiae deletion strains, locus YJL095W, strain BCK1, hits give low values 1.02 | S. cerevisiae deletion strains, locus YJL134W, strain LCB3, hits give low values 1.02 | S. cerevisiae deletion strains, locus YJL168C, strain set2, hits give low values 1.03 | S. cerevisiae deletion strains, locus YJL187C, strain SWE1 (second series), hits give low values 1.03 | S. cerevisiae deletion strains, locus YJR043C, strain POL32, hits give low values 1.03 | S. cerevisiae deletion strains, locus YJR075W, strain HOC1, hits give low values 1.04 | S. cerevisiae deletion strains, locus YKL009W, strain mrt4, hits give low values 1.08 | S. cerevisiae deletion strains, locus YKL068W, hits give low values 1.04 | S. cerevisiae deletion strains, locus YKL085W, strain MDH1 (second series), hits give low values 1.07 | S. cerevisiae deletion strains, locus YKL085W, strain MDH1, hits give low values 1.07 | S. cerevisiae deletion strains, locus YKR001C, strain vps1, hits give low values 1.02 | S. cerevisiae deletion strains, locus YLR039C, strain RIC1, hits give low values 1.07 | S. cerevisiae deletion strains, locus YLR058C, strain SHM2, hits give low values 1.02 | S. cerevisiae deletion strains, locus YLR102C, strain apc9, hits give low values 1.02 | S. cerevisiae deletion strains, locus YLR262C, strain YPT6, hits give low values 1.09 | S. cerevisiae deletion strains, locus YLR268W, strain sec22, hits give low values 1.02 | S. cerevisiae deletion strains, locus YLR330W, strain CHS5, hits give low values 1.02 | S. cerevisiae deletion strains, locus YLR342W, strain FKS1 (second series), hits give low values 1.04 | S. cerevisiae deletion strains, locus YLR371W, strain rom2, hits give low values 1.04 | S. cerevisiae deletion strains, locus YLR418C, strain cdc73, hits give low values 1.04 | S. cerevisiae deletion strains, locus YML016C, strain PPZ1, hits give low values 1.02 | S. cerevisiae deletion strains, locus YML032C, strain rad52, hits give low values 1.03 | S. cerevisiae deletion strains, locus YML124C, strain tub3, hits give low values 1.02 | S. cerevisiae deletion strains, locus YMR078C, strain ctf18, hits give low values 1.06 | S. cerevisiae deletion strains, locus YMR223W, strain ubp8, hits give low values 1.02 | S. cerevisiae deletion strains, locus YMR263W, strain SAP30, hits give low values 1.02 | [1] 1.03 | S. cerevisiae deletion strains, locus YNL067W, strain RPL9B, hits give low values 1.03 | S. cerevisiae deletion strains, locus YNL128W, strain TEP1, hits give low values 1.03 | S. cerevisiae deletion strains, locus YNL153C, strain GIM3, hits give low values 1.01 | S. cerevisiae deletion strains, locus YNL233W, strain BNI4, hits give low values 1.03 | S. cerevisiae deletion strains, locus YNL250W, strain rad50, hits give low values 1.03 | S. cerevisiae deletion strains, locus YNL271C, strain bni1, hits give low values 1.02 | S. cerevisiae deletion strains, locus YNL298W, strain CLA4, hits give low values 1.01 | S. cerevisiae deletion strains, locus YNL307C, strain MCK1, hits give low values 1.05 | S. cerevisiae deletion strains, locus YNL322C, strain KRE1, hits give low values 1.02 | S. cerevisiae deletion strains, locus YNR052C, strain pop2, hits give low values 1.03 | S. cerevisiae deletion strains, locus YOL006C, strain TOP1, hits give low values 1.2 | S. cerevisiae deletion strains, locus YOL012C, strain htz1 1.18 | S. cerevisiae deletion strains, locus YOL147C, strain pex11, hits give low values 1.02 | S. cerevisiae deletion strains, locus YOR061W, strain CKA2, hits give low values 1.02 | S. cerevisiae deletion strains, locus YOR069W, strain VPS5, hits give low values 1.01 | S. cerevisiae deletion strains, locus YOR136W, strain idh2, hits give low values 1.02 | S. cerevisiae deletion strains, locus YOR144C, strain elg1, hits give low values 1 | S. cerevisiae deletion strains, locus YOR184W, strain ser1, hits give low values 1.02 | S. cerevisiae deletion strains, locus YOR316C, strain cot1, hits give low values 1.02 | [2] 1.05 | S. cerevisiae deletion strains, locus YPL241C, strain CIN2, hits give low values 1.02 | S. cerevisiae deletion strains, locus YPR119W, strain clb2, hits give low values 1.02 | S. cerevisiae deletion strains, locus YPR141C, strain kar3, hits give low values 1.02 | S. cerevisiae deletion strains, locus YPR163C, strain tif3, hits give low values 1.02 | S. cerevisiae deletion strains, locus YPR167C, strain met16, hits give low values 1.03 | S. cerevisiae deletion strains, strain wtn01, hits give low values 1.03 | S. cerevisiae strains, strain wild type, hits give low values 1.02
